Drawing on ChEMBL document CHEMBL3433997, “St. Jude Leishmania screening dataset” (2016), this text covers inhibition for 12 molecules.

Common to all, as to type: functional
Experiment [1] deals with Solute carrier family 2, facilitated glucose transporter member 1 (Homo sapiens) (UniProt P11166). The experiment can be described thus: ST_JUDE_LEISH: Cytotoxicity at 2uM final concentration against transgenic Leishmania Mexicana promastigotes LmGLUT1 that are glucose transport deficient and complemented with the human glucose transporter GLUT1. Activity is measured by DNA content using SYBR green in vitro.

For experiment [2], the target named is Hexose transporter 1 (Plasmodium falciparum) (UniProt O97467). The experiment can be described thus: ST_JUDE_LEISH: Cytotoxicity at 2uM final concentration against transgenic Leishmania Mexicana promastigotes LmPfHT that are glucose transport deficient and complemented with the Plasmodium falciparum hexose transporter. Activity is measured by DNA content using SYBR green in vitro.

Experiment [3] addresses Glucose transporter (Leishmania mexicana) (UniProt O61059). The experiment can be described thus: ST_JUDE_LEISH: Cytotoxicity at 2uM final concentration against transgenic Leishmania Mexicana promastigotes LmGT2 that are glucose transport deficient and complemented with the L. Mexicana glucose transporter 2. Activity is measured by DNA content using SYBR green in vitro.

Sequence of Solute carrier family 2, facilitated glucose transporter member 1 (Homo sapiens) (P11166 whole entry): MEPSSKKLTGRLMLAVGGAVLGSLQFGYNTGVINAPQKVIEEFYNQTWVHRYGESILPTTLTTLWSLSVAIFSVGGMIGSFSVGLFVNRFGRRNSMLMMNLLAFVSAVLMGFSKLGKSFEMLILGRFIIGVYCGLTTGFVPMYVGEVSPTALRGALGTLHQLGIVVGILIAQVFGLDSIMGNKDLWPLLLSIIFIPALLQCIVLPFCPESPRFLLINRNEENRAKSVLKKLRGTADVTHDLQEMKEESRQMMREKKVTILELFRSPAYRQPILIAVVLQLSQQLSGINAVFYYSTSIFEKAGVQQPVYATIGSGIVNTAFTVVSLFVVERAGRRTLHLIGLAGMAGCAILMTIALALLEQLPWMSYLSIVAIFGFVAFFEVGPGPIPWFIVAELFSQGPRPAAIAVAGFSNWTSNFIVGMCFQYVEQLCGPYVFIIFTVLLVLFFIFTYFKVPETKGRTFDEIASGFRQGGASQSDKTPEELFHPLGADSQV

Broadly, the inhibition is the relative decrease from the control value, in per cent. For the molecule `Cc1nc(-c2cccc(C(F)(F)F)c2)n2nc(Nc3ccc(OCCN4CCCC4)cc3)ncc12`, the inhibition is 76% in experiment [1], 53.7% in experiment [2] and 9.22% in experiment [3].

For the molecule `Cc1cc(N2CCCCC2)nc2ccc(NC(=O)c3cc(=O)c4ccccc4o3)cc12`, the figures for the inhibition in experiment [1], in experiment [2] and in experiment [3] were 5.94%, 7.2% and 0.66%, respectively.

Consider `Nc1c(C(=O)NCCCCN2CCN(c3nsc4ccccc34)CC2)sc2ccccc12`, for which the inhibition in experiment [1] was 5.13%; in experiment [2] it was 4.14%; in experiment [3], 2.39%.

On to `CC1(C)NC(N)=NC(=N)N1OCCCc1cc(Cl)c(Cl)cc1Cl`, for which the inhibition in experiment [1] came out at 3.14%; in experiment [2], 2.31%; in experiment [3] it was 2.77%.

Turning to `CC(=O)c1cc(N2CCOCC2)ccc1N`, the inhibition was determined as 2.03% in experiment [1], 1.08% in experiment [2] and 2.38% in experiment [3].

With `COc1ccc(S(=O)(=O)N2CCCC(C)C2)cc1N1CCN(C(=O)c2ccc([N+](=O)[O-])o2)CC1` (stereo unspecified), the values for the inhibition in experiment [1], in experiment [2] and in experiment [3] were 1.83%, 0.28% and 0.09%, respectively.

For `Cc1c(CN2CCCCC2)cccc1OCCCNc1nc(NCCc2ccc(O)cc2)nc(N2CCNCC2)n1`, the values for the inhibition in experiment [1], in experiment [2] and in experiment [3] were 5.55%, 2.95% and 5.43%, respectively.

In the case of `COc1ccc(Nc2nccc(-c3ccc4ccnc(NCCCCN)c4c3)n2)cc1`, the inhibition in experiment [1] is -0.78%; in experiment [2], -1.84%; in experiment [3], -4.14%.

With `O=C(Nc1ccc(F)cc1)NC1CCN(CCCCCNC(=O)C2CC2c2ccc(Cl)c(Cl)c2)CC1` (stereo unspecified), the inhibition was determined as 1.84% in experiment [1], 1.54% in experiment [2] and 2.31% in experiment [3].

In the case of `CC(C)CNCc1ccc(-c2cccc(CNc3ccc4ncccc4c3)c2)cc1`, the inhibition was determined as 4.79% in experiment [1], 3.71% in experiment [2] and 2.69% in experiment [3].

`O=C(NCC1CC1)C1CCN(C(c2ccccc2)c2nc3ccccc3s2)CC1` (stereo unspecified): the inhibition in experiment [1] was -0.89%; in experiment [2], -1.39%; in experiment [3] it was -4.85%.

For `O=C(/C=C/c1ccc(Cl)c(Cl)c1)NCCCCCN1CCC(NC(=O)Nc2ccc(F)c(F)c2)CC1`, the inhibition in experiment [1] was -1.34%; in experiment [2], -0.67%; in experiment [3], -2.11%.
